Laboratory results as given in PubChem BioAssay (NCATS).
Values joined by “and” are separate entries in the source; they are usually repeats but may differ in a detail not shown here. Identical values can stand only once. Records with an inconclusive call do not appear. A call without a number means that no potency is given here. A number with no mark means an inactive call. Active and inactive are the calls of the source. Calls follow the shape of the dose curve; as a rule, active = well fitted curve in the direction sought with a large enough effect; inconclusive = small, poorly fitted or top-dose-only effect, or another doubt; inactive = no such curve, though single readings can be large; an effect the other way counts as inactive or inconclusive.

What was measured:
[1] = biological target: Cytochrome P450 3A7 (Homo sapiens) (UniProt P24462); assay: Cytochrome P450 family 3 subfamily A member 7 (CYP3A7) small molecule antagonists: luciferase biochemical qHTS assay (AID 1963596); also: nearly all actives have a fitted effect of over 40% in size
Summary of the method: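 In this luminescent screen, enzyme and proluciferin substrate meet test compound for 10 min before NADPH regeneration solution drives a 1 h room-temperature reaction; detection reagent halts turnover and luminescence is read 20 min later.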

[2] = Viability qHTS for spleen associated tyrosine kinase inhibitor (SYKi) naive MV4-11 cells (AID 1963823); also: nearly all actives have a fitted effect of over 40% in size; also: potency is read from the fitted curve at half-maximal effect
Summary of the method: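 qHTS, SYK inhibitor-naive MV4-11; 500 cells/well; 72 hr compound exposure, 37 C; CellTiter-Glo added, 10 min RT; luminescence read.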

[3] = Viability qHTS for spleen associated tyrosine kinase inhibitor (SYKi) drug resistant MV4-11 cells (AID 1963824); also: nearly all actives have a fitted effect of over 35% in size; also: potency is read from the fitted curve at half-maximal effect
Summary of the method: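 SYK-inhibitor-resistant MV4-11 AML cells were seeded at 500 per well onto compound and cultured 72 hours (37 °C, 5% CO2). CellTiter-Glo was then added, and after 10 min at room temperature, luminescence gave viability.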

[4] = Quantitative highthroughput screen to assess conditional lethalithy of NOMO1 cells grown in RPMI1640 with untreated serum (RPMI+s) (AID 1963876); also: potency is read from the fitted curve at half-maximal effect; nearly all actives have a fitted effect of over 35% in size
Summary of the method: (§1)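 Each medium arm—HPLM with 10% dialyzed FBS, or RPMI1640 with 5 mM glucose and 10% untreated or dialyzed FBS—was screened against an 11-point, 3-fold compound titration for 48 h at 37 °C, with CellTiter-Glo luminescence as endpoint.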

[5] = Quantitative highthroughput screen to assess conditional lethalithy of P12 Ichikawa cells grown in Human Plasma-Like Medium with dialyzed fetal bovine serum (HPLM+ds) (AID 1963879); conditions: Potency: viability; also: nearly all actives have a fitted effect of over 35% in size; also: potency is read from the fitted curve at half-maximal effect; as to Viability: series mostly up to about 46 µM
Summary of the method: as §1

[6] = Quantitative highthroughput screen to assess conditional lethalithy of P12 Ichikawa cells grown in RPMI1640 with dialyzed fetal bovine serum (RPMI+ds) (AID 1963880); conditions: Potency: P12-Ichikawa viability; also: potency is read from the fitted curve at half-maximal effect; nearly all actives have a fitted effect of over 35% in size
Summary of the method: as §1

[7] = Quantitative highthroughput screen to assess conditional lethalithy of P12 Ichikawa cells grown in RPMI1640 with untreated serum (RPMI+s) (AID 1963881); conditions: Potency: viability
Summary of the method: as §1

[8] = Quantitative highthroughput screen to assess conditional lethalithy of SEM cells grown in Human Plasma-Like Medium with dialyzed fetal bovine serum (HPLM+ds) (AID 1963882); also: nearly all actives have a fitted effect of over 35% in size; also: potency is read from the fitted curve at half-maximal effect; as to Viability: series mostly up to about 46 µM
Summary of the method: as §1

[9] = Quantitative highthroughput screen to assess conditional lethalithy of SEM cells grown in RPMI1640 with unreated serum (RPMI+s) (AID 1963883); also: nearly all actives have a fitted effect of over 35% in size; also: potency is read from the fitted curve at half-maximal effect
Summary of the method: as §1

[10] = Quantitative highthroughput screen to assess conditional lethalithy of SEM cells grown in RPMI1640 with dialyzed fetal bovine serum (RPMI+ds) (AID 1963884); also: nearly all actives have a fitted effect of over 35% in size; also: potency is read from the fitted curve at half-maximal effect; as to Viability: series mostly up to about 46 µM
Summary of the method: as §1

[11] = Cellular viability qHTS for adrenocortical cancer (ACC) cell line SW-13 (AID 1963989); conditions: SW-13 ACC cells viability, CellTiter-Glo, 48 h; activity (max response): hits give low values; also: nearly all actives have a fitted effect of over 65% in size; also: potency is read from the fitted curve at half-maximal effect;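 as to activity (max response): cells grown in serum-free medium with ITS supplement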
Summary of the method: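 IC50 and maximal-response values come from four-parameter logistic fits of titration data. SW-13 cells in serum-free medium received compounds (up to 46 uM final) for 48 h before CellTiter-Glo luminescence.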

[12] = Cellular viability qHTS for adrenocortical cancer (ACC) cell line NCI-H295R (AID 1963990); also: nearly all actives have a fitted effect of over 60% in size; also: potency is read from the fitted curve at half-maximal effect
Summary of the method: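 Adrenocortical carcinoma cells, suspended at 300 000 cells/mL in serum-free DMEM plus ITS, rested overnight before pin transfer of compound. After two days' incubation, ATP-dependent luminescence was recorded and curve-fitted.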

Chain of Cytochrome P450 3A7 (Homo sapiens) (P24462 whole entry, looked up): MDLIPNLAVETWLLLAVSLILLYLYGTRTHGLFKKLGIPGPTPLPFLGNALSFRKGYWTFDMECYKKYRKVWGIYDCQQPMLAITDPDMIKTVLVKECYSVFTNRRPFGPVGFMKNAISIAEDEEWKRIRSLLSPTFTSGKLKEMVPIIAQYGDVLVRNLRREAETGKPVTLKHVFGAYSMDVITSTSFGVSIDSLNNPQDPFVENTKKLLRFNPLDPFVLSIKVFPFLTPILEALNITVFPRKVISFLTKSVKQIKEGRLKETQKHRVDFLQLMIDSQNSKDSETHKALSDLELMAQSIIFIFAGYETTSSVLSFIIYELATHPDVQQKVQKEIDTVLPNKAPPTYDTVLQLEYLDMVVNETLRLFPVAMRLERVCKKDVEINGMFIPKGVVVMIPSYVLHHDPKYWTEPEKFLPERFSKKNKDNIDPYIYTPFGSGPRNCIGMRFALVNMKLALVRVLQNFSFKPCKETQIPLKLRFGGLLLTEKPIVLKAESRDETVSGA

CCCn1c(=O)c2[nH]c(-c3cnn(Cc4cccc(C(F)(F)F)c4)c3)nc2n(CC)c1=O
Potency [1]: inactive
Potency [2]: inactive
Potency [3]: inactive
Potency [4]: 6620 nM (active)
Potency [5]: inactive
Potency [6]: 4180 nM (active)
Potency [7]: 418 nM (active)
Potency [8]: inactive
Potency [9]: inactive
Potency [10]: inactive
activity (max response) [11]: 6%
Potency [12]: inactive

CC1(C)S[C@@H]2[C@H](NC(=O)C(C(=O)O)c3ccccc3)C(=O)N2[C@H]1C(=O)O (some centres not stated)
Potency [1]: inactive
Potency [2]: inactive
Potency [3]: inactive
activity (max response) [11]: 3.14%

COc1cnc(NS(=O)(=O)c2ccc(N)cc2)nc1
Potency [1]: inactive
Potency [2]: 1.2 nM (active)
Potency [3]: inactive
Potency [8]: inactive
Potency [9]: inactive
Potency [10]: inactive
activity (max response) [11]: 10.3%

FC(F)(F)C(F)(F)C(F)(F)C(F)(F)C(F)(F)C(F)(F)C(F)(F)C(F)(F)Br
Potency [1]: inactive
Potency [2]: inactive
Potency [3]: inactive
activity (max response) [11]: 7.96%

CC(C)(C)NCC(O)c1ccc(O)c(CO)c1 (configuration not stated)
Potency [1]: inactive
Potency [2]: inactive
Potency [3]: inactive
Potency [7]: 4180 nM (active)
Potency [8]: inactive
Potency [9]: inactive
Potency [10]: inactive
activity (max response) [11]: 0.289% and -0.385%
Potency [12]: inactive

Cn1cc(-c2ccc3c(c2)CCN3C(=O)Cc2cccc(C(F)(F)F)c2)c2c(N)ncnc21
Potency [1]: inactive
Potency [2]: 731 nM (active)
Potency [3]: 2.06 µM (active) and 4.68 µM (active)
activity (max response) [11]: -1.75%

O=P(O)(O)OCC(O)CO (configuration not stated)
Potency [1]: inactive
Potency [2]: inactive
Potency [3]: inactive
activity (max response) [11]: 10.4%

CN(Cc1cnc2nc(N)nc(N)c2n1)c1ccc(C(=O)N[C@@H](CCC(=O)O)C(=O)O)cc1
Potency [1]: inactive
Potency [2]: 10.6 nM (active) and 37.2 nM (active)
Potency [3]: 10.6 nM (active) and 46.8 nM (active)
Potency [5]: 66.2 nM (active)
Potency [6]: 105 nM (active)
Potency [8]: 132 nM (active)
Potency [9]: 1050 nM (active)
Potency [10]: 83.3 nM (active)
Potency [12]: 13 nM (active) and 316 nM (active)

CC(=O)Nc1ccccc1
Potency [1]: inactive
Potency [2]: inactive
Potency [3]: inactive
activity (max response) [11]: -1.24%

Cc1cc(NS(=O)(=O)c2ccc(N)cc2)nc(C)n1
Potency [1]: inactive
Potency [2]: inactive
Potency [3]: inactive
activity (max response) [11]: 9.61%

COc1cccc2cc(-c3nc(C4CCC(C(=O)O)CC4)n4ncnc(N)c34)[nH]c12 (configuration not stated)
Potency [1]: inactive
Potency [2]: 461 nM (active) and 366 nM (active)
Potency [3]: 580 nM (active) and 461 nM (active)
Potency [5]: 296 nM (active)
Potency [7]: 590 nM (active)
Potency [8]: 590 nM (active)
Potency [9]: 935 nM (active)
Potency [10]: 1180 nM (active)

CCCCC(CC)COC(=O)c1ccccc1O (configuration not stated)
Potency [1]: inactive
Potency [2]: 596 nM (active)
Potency [3]: 5.96 µM (active)
activity (max response) [11]: 7.38%

NC(=O)COCCN1CCN(C(c2ccccc2)c2ccc(Cl)cc2)CC1 (configuration not stated)
Potency [1]: inactive
Potency [2]: inactive
Potency [3]: inactive
activity (max response) [11]: 0.82%

COc1c(OCCCN2CCOCC2)ccc2c3n(c(=NC(=O)c4cnc(N)nc4)nc12)CCN3
Potency [1]: inactive
Potency [2]: 47.3 nM (active) and 53.9 nM (active)
Potency [3]: 37.6 nM (active) and 241 nM (active)
Potency [5]: 182 nM (active)
Potency [9]: 2040 nM (active)
Potency [12]: 237 nM (active)

O=C(O)c1ccc(OCCCOc2ccc(C(=O)O)cc2)cc1
Potency [1]: inactive
Potency [2]: inactive
Potency [3]: inactive
activity (max response) [11]: 5.44%

Cc1cc(C2CCCCC2)n(O)c(=O)c1
Potency [1]: inactive
Potency [2]: 2.31 µM (active) and 4.68 µM (active)
Potency [3]: 2.59 µM (active) and 3.35 µM (active) and 3.72 µM (active)
Potency [8]: 13200 nM (active)
Potency [9]: 11800 nM (active)
Potency [10]: 13200 nM (active)
Potency [11]: 1.3 µM (active) and 25.1 µM (active)

CCO[C@H](Cc1ccc(OCCc2ccc(OS(C)(=O)=O)cc2)cc1)C(=O)O
Potency [1]: inactive
Potency [2]: inactive
Potency [3]: inactive
activity (max response) [11]: 6.74%

FC1(F)C(F)(F)C(F)(F)C2(F)C(F)(F)C(F)(F)C(F)(F)C(F)(F)C2(F)C1(F)F (configuration not stated)
Potency [1]: inactive
Potency [2]: inactive
Potency [3]: inactive
activity (max response) [11]: 5.48%

N[C@@H](COP(=O)(O)O)C(=O)O
Potency [1]: inactive
Potency [2]: inactive
Potency [3]: inactive
activity (max response) [11]: -3.07%

O=c1[nH]c(=O)n([C@H]2CCCO2)cc1F
Potency [1]: inactive
Potency [2]: 14600 nM (active)
Potency [3]: 10.6 µM (active) and 9.2 µM (active)
activity (max response) [11]: -5.11%

COC(=O)Nc1nc2ccc(C(=O)c3cccs3)cc2[nH]1
Potency [1]: inactive
Potency [2]: 106 nM (active)
Potency [3]: 42.2 nM (active) and 118 nM (active)
Potency [5]: 18.7 nM (active)
Potency [7]: 29.6 nM (active)
Potency [11]: 8.2 nM (active) and 126 nM (active)
Potency [12]: 9.2 nM (active) and 158 nM (active)

C[C@](N)(Cc1ccc(O)cc1)C(=O)O
activity change, negative = inhibition [1]: 1.38% [at 4.83 µM]
viability (% of control) [2]: 79.1% [at 4.97 µM]
viability, % of control [3]: 90.5% [at 4.97 µM]
activity (max response) [11]: -6.01%

O=c1ccc2ccccc2o1
Potency [1]: inactive
Potency [2]: inactive
Potency [3]: inactive
activity (max response) [11]: -0.445%

COc1ccccc1N1CCN(CCCNc2cc(=O)n(C)c(=O)n2C)CC1
Potency [1]: inactive
Potency [2]: inactive
Potency [3]: inactive
activity (max response) [11]: 2.85%

O=C(O)[C@@H](O)[C@H](O)[C@H](O)[C@@H](O)C(=O)O
Potency [1]: inactive
Potency [2]: inactive
Potency [3]: inactive
activity (max response) [11]: 9.05%

CN1CC(=O)N/C1=N/C(=O)Nc1cccc(Cl)c1
Potency [1]: inactive
Potency [2]: inactive
Potency [3]: inactive
activity (max response) [11]: 2.23%
